According to article PMC4336329 (PLoS ONE, 2015):
The whole screen tested about 310,000 compounds, of which about 2,200 (0.71%) showed an effect of 50% or more. Effects have a minus sign here. The sample as a whole holds a higher share of strong results than the screen did.

Target: human ether-à-go-go-related gene (hERG) potassium channel (human, UniProt Q12809)
Test: primary screen, population patch clamp on CHO cells stably expressing hERG; higher = less effect of the substance

human ether-à-go-go-related gene (hERG) potassium channel, sequence (Q12809 whole entry, looked up): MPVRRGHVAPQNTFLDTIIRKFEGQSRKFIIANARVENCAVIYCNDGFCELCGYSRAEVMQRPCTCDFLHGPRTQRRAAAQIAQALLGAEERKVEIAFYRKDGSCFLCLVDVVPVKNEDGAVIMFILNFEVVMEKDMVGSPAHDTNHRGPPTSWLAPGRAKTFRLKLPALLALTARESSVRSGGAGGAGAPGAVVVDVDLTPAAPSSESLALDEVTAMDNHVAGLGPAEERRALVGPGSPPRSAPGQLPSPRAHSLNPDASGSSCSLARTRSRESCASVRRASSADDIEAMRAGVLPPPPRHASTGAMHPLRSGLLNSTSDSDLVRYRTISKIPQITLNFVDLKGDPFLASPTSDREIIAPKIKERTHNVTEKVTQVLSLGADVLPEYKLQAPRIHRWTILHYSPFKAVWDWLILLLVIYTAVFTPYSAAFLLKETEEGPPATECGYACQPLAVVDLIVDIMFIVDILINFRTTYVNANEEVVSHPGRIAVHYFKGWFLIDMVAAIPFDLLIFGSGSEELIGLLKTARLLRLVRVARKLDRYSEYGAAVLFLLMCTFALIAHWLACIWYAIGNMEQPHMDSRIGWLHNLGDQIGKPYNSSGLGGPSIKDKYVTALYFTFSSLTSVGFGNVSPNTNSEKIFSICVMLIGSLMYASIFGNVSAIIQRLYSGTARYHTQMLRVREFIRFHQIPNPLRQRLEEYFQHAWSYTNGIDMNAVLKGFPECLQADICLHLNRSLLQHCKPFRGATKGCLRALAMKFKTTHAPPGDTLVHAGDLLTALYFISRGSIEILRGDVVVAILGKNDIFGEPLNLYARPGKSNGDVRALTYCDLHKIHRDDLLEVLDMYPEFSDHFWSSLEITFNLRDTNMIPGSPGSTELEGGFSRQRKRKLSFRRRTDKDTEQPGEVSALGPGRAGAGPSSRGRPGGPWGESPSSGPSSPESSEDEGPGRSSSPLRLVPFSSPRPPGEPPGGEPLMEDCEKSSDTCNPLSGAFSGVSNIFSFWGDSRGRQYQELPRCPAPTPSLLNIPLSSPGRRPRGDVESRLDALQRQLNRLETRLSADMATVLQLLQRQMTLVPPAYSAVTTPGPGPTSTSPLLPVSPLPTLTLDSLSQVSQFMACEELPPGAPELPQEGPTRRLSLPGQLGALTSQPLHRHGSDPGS

SMILES | hERG current change (%, negative = inhibition) at 1uM [%]
COc1cccc(NC(=O)c2cc3c(=O)n4ccccc4nc3n(CC(C)C)c2=N)c1 | -87.5
CCN(CC)CCN1C(=O)c2ccccc2NC1c1ccc(C)cc1 (stereo not drawn) | -48.3
C[C@@H](CN1C2=NC[C@H](Cc3ccc(O)cc3)N2C[C@H]1Cc1ccc(O)cc1)NC(=O)CCC1CCCCC1 | 12.5
CC(NC(=S)NCCCN1CCOCC1)C12CC3CC(CC(C3)C1)C2 (stereo not drawn) | 12.9
C/C(=N\NC(=O)c1ccccc1[N+](=O)[O-])c1ccc(Br)s1 | 14.7
COc1ccc2c(c1)sc(N)[n+]2Cc1cc(C)cc2cccnc12.[Br-] | -26.5
Nc1ccccc1-[n+]1c(-c2ccccc2)cc(-c2ccccc2)cc1-c1ccccc1.[O-][Cl+3]([O-])([O-])[O-] | 0.0928
Cc1ccc(NC2CCCN(C(=O)c3ccc(-n4ccnc4)cc3)C2)cc1C (stereo not drawn) | -4.71
CCN1CCN(CCc2nc3cc(NC(=O)COc4ccc(Cl)cc4)ccc3n2C)CC1 | -26.8
O=C(CCN1CCN(CC(=O)Nc2ccccc2Cl)CC1)Nc1ccccc1F | -54
COCCN(Cc1cc2cc(C)ccc2n2nnnc12)C(=S)Nc1ccccc1C | 17
COc1ccccc1C1=NOC(C(=O)N2CCN(C(=O)c3ccco3)CC2)C1 (stereo not drawn) | 8.33
Cc1cc(C(=O)NC2CCCCC2)on1 | 10.2
CN(C(=O)COC(=O)/C=C/c1ccc2ccccc2n1)C1CCS(=O)(=O)C1 (stereo not drawn) | 12.9
CCOC(=O)CSc1cn2c(n1)CCC2 | 14.5
Cc1[nH]ccc(=O)c1OCc1c(F)cccc1Cl | 12.8
COc1cc(C(=O)NC2CCCCC2)ccc1OC1CCN(C(C)=O)CC1 | 11.4
CCOCCCN(C)C1CCN(C(=O)c2oc3ccccc3c2NC(=O)COc2cccc(C)c2)CC1 | -62.4
Cc1ccc(C(=O)N2CCN(c3ccccc3)CC2)cc1NC(=O)c1ccco1 | 1.43
O=S(=O)(CC(CN1CCCCC1)N1CCCCC1)c1ccccc1 (stereo not drawn) | 6.73
Cc1cccc(NC(=O)NC2(C(=O)NCc3ccco3)CCCCC2)c1 | 2.75
Cc1ccc(S(=O)(=O)CC(O)COc2ccc(F)cc2Cl)c(C)c1 (stereo not drawn) | 7.06
COc1ccc(CCn2c(=N)c(C(=O)NCCN3CCOCC3)cc3c(=O)n4cccc(C)c4nc32)cc1OC | -44.4
CCOc1ccc(OCCC(=O)Nc2ccc3c(c2)OCO3)cc1 | 11.1
O=C(COC(=O)c1cc[n+]([O-])cc1)Nc1cc([N+](=O)[O-])ccc1Cl | 13.7
CC(C)CCn1nnnc1C(c1ccccc1)N1CCN(C)CC1 (stereo not drawn) | 9.6
CCC(=O)c1ccc(OCC(O)CN2CCN(C(c3ccccc3)c3ccccc3)CC2)cc1 (stereo not drawn) | -51.4

SMILES | hERG current change (%, negative = inhibition) at 1uM [%]
CCC(C)Nc1nc(-c2ccccn2)nc2ccccc12 (stereo not drawn) | -11.6
CC(C(=O)NC(=O)NC1CCCCC1)N(C)CC(=O)Nc1ccc(F)c(F)c1F (stereo not drawn) | 12.1
Br.CCOC(=O)c1c(CSC(=N)N)n(C)c2cc(Br)c(OC(C)=O)cc12 | -36.7
CCOC(=O)C1(CCOc2ccccc2)CCN(C(=O)c2cncs2)CC1 | -27.4
COC(=O)c1[nH]c2ccccc2c1NC(=O)CN1CCCCCC1 | -3.6
CCOc1ccc(CN2CCN(CCCn3cccn3)CC2CCO)cc1 (stereo not drawn) | -83
O=C(Nc1ccccc1N1CCCC1)c1ccccc1F | 6.48
COc1ccc(/C=C/C(=O)NC2CCN(Cc3ccccc3)CC2)cc1OC | 12
CCC(=O)c1ccc(OCC(O)CN2CCCCC2)cc1.Cl (stereo not drawn) | 3.96
O=C(O)c1cccc(N=NN2CCCCCC2)c1 | 8.11
Cc1ccc2c(c1)N(C(=O)CCC(=O)NCCCN1CCC(Cc3ccccc3)CC1)CCO2 | -78.7
Clc1cccc(OCCCCN2CCCCC2)c1 | -4.66
CCn1c(/C=C/N(C)c2ccccc2)[n+](CC)c2ccc(Cl)cc21.[I-] | -7.59
COc1ccc(C(=O)Nc2ccnn2C2CCN(Cc3ccc4nonc4c3)CC2)cc1 | -0.334
CN(CC1CCCN(CCc2cccc(C(F)(F)F)c2)C1)C(=O)c1ccc2nc[nH]c2c1 (stereo not drawn) | 5.78
Cc1ccsc1C(=O)C1CCCN(Cc2cccn2-c2ccc(Cl)cn2)C1 (stereo not drawn) | -84.3
CC(NC(=O)c1ccccc1F)C(=O)O (stereo not drawn) | 16.8
O=C(NCc1ccccc1Cl)C1CCN(S(=O)(=O)c2ccc(-n3cnnn3)cc2)CC1 | -3.01
Cc1sc(-n2c(C)cc(C=C3C(=O)NC(=O)NC3=O)c2C)c(C#N)c1C | 11.2
COc1ccc(C[C@H]2CN3C(=NC[C@H]3Cc3ccccc3)N2CCNC(=O)CCC2CCCCC2)cc1 | -49.2
C#CCNC(=O)C1=C[C@H](c2ccc(Br)cc2)C[C@H](OCCCCO)O1 | 11.3
COC(=O)C1=C(C)NC(=O)C1(Nc1nccs1)C(F)(F)F (stereo not drawn) | 8.37
O=C(Cc1cccs1)NCc1cccc(Cl)c1 | 9.08
O=C(NC1CCCCC1)c1ccccc1NC(=O)C1CC(=O)N(c2ccc(Cl)cc2)C1 (stereo not drawn) | 13.2
COC(=O)c1cc(NC(=O)CSc2nnc(N)s2)ccc1Cl | 13.6
O=C(Oc1ccc2c(c1)CCC2)N1CCOCC1 | 11.3
CC(=O)c1ccc(C(=O)N2CCCC(N3CCN(c4ccc(F)cc4)CC3)C2)s1 (stereo not drawn) | -51.3
